# Experimental data from PubChem BioAssay (NCI).
# The panel holds about 79,000 compounds, 15% with a hit somewhere; the sample as a whole holds those more often. A number with no mark means an inactive call. Active and inactive are the calls of the source. Cut-off read from the data, not from the text of the source: active = growth inhibition above about 70%; inactive = the rest.
# Legend:
# [1] = NCI Yeast Anticancer Drug Screen. Data for the rad50 strain (AID 155);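 note: 0% = growth of vehicle-only cultures of the same strain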; settings: S. cerevisiae rad50 strain growth inhibition, stronger effect = higher value
# Summary of the method: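 Inhibition values express reduced yeast growth in compound-treated cultures relative to vehicle-treated controls.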
# [2] = NCI Yeast Anticancer Drug Screen. Data for the mec2-1 strain (AID 157); settings: S. cerevisiae mec2-1 strain, stronger effect = higher value
# Summary of the method: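 Compounds were applied to mec2-1 yeast cells. Their growth was then compared with that of vehicle-treated cultures to give growth inhibition.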
# [3] = NCI Yeast Anticancer Drug Screen. Data for the sgs1 mgt1 strain (AID 161);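 note: 0% = growth of cultures given vehicle only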; settings: S. cerevisiae sgs1 mgt1 strain, stronger effect = higher value
# Summary of the method: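 This yeast growth screen uses a strain with defined DNA-repair lesions; compound-treated growth is compared with vehicle-treated growth.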
# [4] = NCI Yeast Anticancer Drug Screen. Data for the cln2 rad14 strain (AID 165);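 note: 0% = growth equal to vehicle treated cultures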; settings: S. cerevisiae cln2 rad14 strain, stronger effect = higher value
# Summary of the method: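 Strain: cln2 rad14 yeast, altered in cell cycle control and DNA damage repair. Read-out: growth inhibition vs vehicle.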
# [5] = NCI Yeast Anticancer Drug Screen. Data for the bub3 strain (AID 167); settings: S. cerevisiae bub3 mutant strain, stronger effect = higher value
# Summary of the method: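 Steps: expose the mutant yeast strain to compound; grow alongside vehicle-treated cultures; measure growth; express inhibition against the vehicle cultures.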
# [6] = NCI Yeast Anticancer Drug Screen. Data for the mlh1 rad18 strain (AID 175); settings: S. cerevisiae mlh1 rad18 strain growth inhibition, stronger effect = higher value
# Summary of the method: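 A repair-deficient yeast strain is exposed to test compound, and growth is scored relative to vehicle-treated controls.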
# [7] = at 5.0 µM (retest, dose inferred, filed as 0.5)
# [8] = at 50.0 µM (retest, dose inferred, filed as 5.0)
SMILES,"growth inhibition [1, 7]","growth inhibition [1, 8]",growth inhibition ([1]; at 50.0 µM),"growth inhibition [2, 7]","growth inhibition [2, 8]",growth inhibition ([2]; at 50.0 µM),"growth inhibition [3, 7]","growth inhibition [3, 8]",growth inhibition ([3]; at 50.0 µM),"growth inhibition [4, 7]","growth inhibition [4, 8]",growth inhibition ([4]; at 50.0 µM),"growth inhibition [5, 7]","growth inhibition [5, 8]",growth inhibition ([5]; at 50.0 µM),"growth inhibition [6, 7]","growth inhibition [6, 8]",growth inhibition ([6]; at 50.0 µM)
Cc1ccc(S(=O)(=O)n2c3c(c4ccccc42)CCN2C(=O)C(S(=O)(=O)c4ccccc4)=CCC32)cc1 (stereo not given),65%,97% (active),94.6% (active),71% (active),98% (active),95.7% (active),74% (active),98% (active),97.5% (active),71% (active),98% (active),97.9% (active),29%,97% (active),97.5% (active),78% (active),97% (active),95.8% (active)
CCOC(=O)C(C(C)=O)C1=C(Cl)C(=O)c2ccccc2C1=O (stereo not given),94% (active),100% (active),99.3% (active),89% (active),100% (active),99.5% (active),96% (active),100% (active),99.5% (active),77% (active),100% (active),89.7% (active),96% (active),100% (active),97.5% (active),84% (active),99% (active),99.3% (active)
C=CC(=O)NC(=O)Nc1ccc(Cl)cc1,18%,97% (active),98% (active),32%,98% (active),98.2% (active),27%,99% (active),98.9% (active),10%,98% (active),97.5% (active),23%,97% (active),98.3% (active),25%,99% (active),98.7% (active)
O=C(O)Cc1ccccc1CCc1ccccc1Cl,-26%,74% (active),85.2% (active),-11%,72% (active),82.5% (active),-19%,71% (active),83.5% (active),-2%,74% (active),87.1% (active),2%,83% (active),77.1% (active),-19%,83% (active),81.3% (active)
COc1cccc(C(=O)C(CN(C)C)CN(C)C)c1,22%,70% (active),12.2%,26%,69%,30.2%,24%,88% (active),61%,24%,79% (active),33%,24%,85% (active),71.2% (active),30%,93% (active),3%
CCCCCCCCCCCCCCCCCCn1[se]c2ccccc2c1=O,7%,7%,69.3%,16%,16%,45.4%,17%,17%,83.8% (active),15%,15%,59.1%,0%,0%,76.5% (active),-1%,-1%,33.5%
O=S(=O)(O)c1cc(N=Nc2ccc(O)c(O)c2)ccc1/C=C/c1ccc(N=Nc2ccc(O)c(O)c2)cc1S(=O)(=O)O,29%,83% (active),57%,30%,89% (active),67.6%,23%,89% (active),68.5%,31%,31%,18.8%,34%,86% (active),76.3% (active),33%,83% (active),75.4% (active)
CCOC(=O)c1c(Cl)c(CC)c(N=[N+]=[N-])n2c1nc1ccccc12,8%,73% (active),58.9%,8%,79% (active),56.9%,10%,73% (active),60.1%,0%,63%,69.6%,1%,74% (active),55%,9%,80% (active),64.6%
CC(=O)Oc1cc2c(cc1OC(C)=O)OCC(c1ccc(C)cc1)C2 (stereo not given),8%,65%,53.1%,8%,49%,57.9%,4%,61%,32.1%,2%,72% (active),64%,8%,87% (active),73.7% (active),0%,64%,75.8% (active)
Nc1ccc2nc3c(nc2c1)C(=O)c1ccccc1-3,47%,93% (active),85.5% (active),10%,93% (active),86.5% (active),19%,88% (active),85% (active),32%,90% (active),83% (active),15%,94% (active),87.6% (active),21%,93% (active),89.5% (active)
